These results are taken from ChEMBL document CHEMBL1961873, “Compounds: GSK PKIS; Assays: Nanosyn kinase panel” (2012).

The target in assay [1] is Leukocyte tyrosine kinase receptor (Homo sapiens) (UniProt P29376). The conditions noted are these: at 1 µM.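 Also: each value is the mean inhibition of LTK.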
The target in assay [2] is Tyrosine-protein kinase Lyn (Homo sapiens) (UniProt P07948). The conditions noted are these: at 0.1 µM.
Assay [3] has the same target. The conditions noted are these: at 1 µM.
Assay [4] has the same target. The conditions noted are these: at 0.1 µM. This is another data set of the same source.
Assay [5] has the same target. The conditions noted are these: at 1 µM. The source holds these as a separate data set.
Assay [6] addresses T1, Tyrosine-protein kinase Mer (Homo sapiens) (UniProt Q12866).
T1 sequence (whole entry): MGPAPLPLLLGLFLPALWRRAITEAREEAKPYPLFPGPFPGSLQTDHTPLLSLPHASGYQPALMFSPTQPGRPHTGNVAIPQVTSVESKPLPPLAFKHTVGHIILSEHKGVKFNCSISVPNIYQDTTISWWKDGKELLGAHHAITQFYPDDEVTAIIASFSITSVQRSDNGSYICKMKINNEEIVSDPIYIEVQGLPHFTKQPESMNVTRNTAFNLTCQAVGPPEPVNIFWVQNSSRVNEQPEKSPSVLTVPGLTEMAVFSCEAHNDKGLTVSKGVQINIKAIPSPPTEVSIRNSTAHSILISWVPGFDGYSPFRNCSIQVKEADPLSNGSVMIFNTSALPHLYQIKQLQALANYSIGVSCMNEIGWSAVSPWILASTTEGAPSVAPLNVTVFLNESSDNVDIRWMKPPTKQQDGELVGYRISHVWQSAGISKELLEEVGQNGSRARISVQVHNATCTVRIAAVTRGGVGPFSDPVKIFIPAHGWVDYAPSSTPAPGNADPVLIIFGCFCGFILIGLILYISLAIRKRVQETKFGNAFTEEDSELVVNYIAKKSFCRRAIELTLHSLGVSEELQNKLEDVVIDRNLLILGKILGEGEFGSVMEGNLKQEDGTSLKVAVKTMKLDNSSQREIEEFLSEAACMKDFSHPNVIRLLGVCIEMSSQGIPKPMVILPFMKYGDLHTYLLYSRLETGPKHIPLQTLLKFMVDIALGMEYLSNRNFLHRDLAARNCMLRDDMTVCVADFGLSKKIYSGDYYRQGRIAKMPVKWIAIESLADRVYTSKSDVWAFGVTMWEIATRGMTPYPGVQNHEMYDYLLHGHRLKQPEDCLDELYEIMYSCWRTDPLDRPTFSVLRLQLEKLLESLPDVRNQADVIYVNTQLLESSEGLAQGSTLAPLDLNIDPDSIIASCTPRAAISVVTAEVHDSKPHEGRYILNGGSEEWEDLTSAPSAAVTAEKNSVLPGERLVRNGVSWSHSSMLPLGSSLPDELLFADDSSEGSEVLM
The conditions noted are these: at 0.1 µM.

Assay [7] has as its target T1, Tyrosine-protein kinase Mer (Homo sapiens). The conditions noted are these: at 1 µM.
Assay [8] addresses Hepatocyte growth factor receptor (Homo sapiens) (UniProt P08581). The conditions noted are these: at 0.1 µM.
For assay [9] the target is unchanged. The conditions noted are these: at 1 µM.
Assay [10] addresses T2, Muscle, skeletal receptor tyrosine-protein kinase (Homo sapiens) (UniProt O15146).
T2 sequence (whole entry): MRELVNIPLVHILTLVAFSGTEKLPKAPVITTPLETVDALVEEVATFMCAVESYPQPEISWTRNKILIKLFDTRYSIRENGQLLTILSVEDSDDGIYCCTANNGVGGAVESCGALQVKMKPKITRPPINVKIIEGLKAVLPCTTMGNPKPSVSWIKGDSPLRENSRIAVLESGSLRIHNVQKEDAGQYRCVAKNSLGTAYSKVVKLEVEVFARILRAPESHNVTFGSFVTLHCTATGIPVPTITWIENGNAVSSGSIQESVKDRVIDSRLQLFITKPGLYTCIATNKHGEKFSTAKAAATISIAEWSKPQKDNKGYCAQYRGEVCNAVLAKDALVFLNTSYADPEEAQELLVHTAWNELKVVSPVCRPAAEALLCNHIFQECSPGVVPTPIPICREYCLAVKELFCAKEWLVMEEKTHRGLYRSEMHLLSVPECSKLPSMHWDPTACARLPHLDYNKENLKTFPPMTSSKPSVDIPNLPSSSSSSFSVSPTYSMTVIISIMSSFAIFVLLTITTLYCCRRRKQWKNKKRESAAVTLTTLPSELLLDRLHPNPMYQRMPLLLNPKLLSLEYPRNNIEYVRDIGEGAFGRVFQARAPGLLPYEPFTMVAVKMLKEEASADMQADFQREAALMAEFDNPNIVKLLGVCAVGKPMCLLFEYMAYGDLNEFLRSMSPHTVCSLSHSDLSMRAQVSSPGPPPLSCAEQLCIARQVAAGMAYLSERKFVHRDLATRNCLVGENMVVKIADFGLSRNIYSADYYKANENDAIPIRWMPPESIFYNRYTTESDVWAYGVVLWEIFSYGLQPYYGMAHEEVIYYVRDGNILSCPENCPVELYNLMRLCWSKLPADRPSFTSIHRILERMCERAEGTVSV
The conditions noted are these: at 0.1 µM.

The target in assay [11] is T2, Muscle, skeletal receptor tyrosine-protein kinase (Homo sapiens). The conditions noted are these: at 1 µM.
Assay [12] concerns the target Platelet-derived growth factor receptor alpha (Homo sapiens) (UniProt P16234). The conditions noted are these: at 0.1 µM.
Assay [13] shares this target. The conditions noted are these: at 1 µM.
In assay [14] the test system is Platelet-derived growth factor receptor alpha (Homo sapiens), P16234 [D842V]. The conditions noted are these: at 0.1 µM.
The test system is the same in assay [15]. The conditions noted are these: at 1 µM.
Assay [16] concerns Platelet-derived growth factor receptor alpha (Homo sapiens), P16234 [T674I]. The conditions noted are these: at 0.1 µM.
Chain of Platelet-derived growth factor receptor alpha (Homo sapiens), P16234 [T674I] (P16234 whole entry T674I): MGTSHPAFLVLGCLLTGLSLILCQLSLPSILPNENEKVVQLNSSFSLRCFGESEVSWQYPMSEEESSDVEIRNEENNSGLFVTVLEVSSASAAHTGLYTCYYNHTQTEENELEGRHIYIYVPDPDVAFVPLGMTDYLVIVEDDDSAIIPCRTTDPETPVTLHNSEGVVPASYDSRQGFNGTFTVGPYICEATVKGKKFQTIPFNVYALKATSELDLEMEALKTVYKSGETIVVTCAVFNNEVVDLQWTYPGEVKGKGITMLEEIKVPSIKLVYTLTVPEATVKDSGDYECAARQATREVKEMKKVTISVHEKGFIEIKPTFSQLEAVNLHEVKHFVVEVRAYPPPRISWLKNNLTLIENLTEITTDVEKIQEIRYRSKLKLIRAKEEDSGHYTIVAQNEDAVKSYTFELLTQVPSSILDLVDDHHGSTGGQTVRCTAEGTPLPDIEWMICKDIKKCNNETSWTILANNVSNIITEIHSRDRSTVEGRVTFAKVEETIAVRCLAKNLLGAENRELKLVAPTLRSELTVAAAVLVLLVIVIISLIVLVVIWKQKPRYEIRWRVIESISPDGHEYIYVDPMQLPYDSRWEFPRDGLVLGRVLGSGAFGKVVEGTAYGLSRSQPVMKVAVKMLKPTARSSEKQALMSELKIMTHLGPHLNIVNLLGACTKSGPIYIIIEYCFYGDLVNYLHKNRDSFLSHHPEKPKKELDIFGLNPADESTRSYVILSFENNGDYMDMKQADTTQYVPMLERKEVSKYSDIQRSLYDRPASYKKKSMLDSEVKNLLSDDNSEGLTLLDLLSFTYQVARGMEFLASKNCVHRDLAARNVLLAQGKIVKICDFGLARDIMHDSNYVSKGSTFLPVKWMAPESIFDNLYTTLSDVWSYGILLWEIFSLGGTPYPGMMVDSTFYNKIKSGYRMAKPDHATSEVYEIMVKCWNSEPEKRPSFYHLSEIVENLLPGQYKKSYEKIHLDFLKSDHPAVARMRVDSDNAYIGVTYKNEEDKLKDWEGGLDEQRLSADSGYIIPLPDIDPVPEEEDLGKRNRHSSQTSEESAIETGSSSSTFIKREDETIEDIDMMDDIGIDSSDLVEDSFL
The test system is the same in assay [17]. The conditions noted are these: at 1 µM.
For assay [18], the system named is Platelet-derived growth factor receptor alpha (Homo sapiens), P16234 [V561D]. The conditions noted are these: at 0.1 µM.
Chain of Platelet-derived growth factor receptor alpha (Homo sapiens), P16234 [V561D] (P16234 whole entry V561D): as the sequence (P16234 whole entry T674I) above, with V561D, I674T counted along it
For assay [19] the test system is unchanged. The conditions noted are these: at 1 µM.
Assay [20] has as its target Platelet-derived growth factor receptor beta (Homo sapiens) (UniProt P09619). The conditions noted are these: at 0.1 µM.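 Also: reported value is the mean percent inhibition of the kinase.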

Chain of Leukocyte tyrosine kinase receptor (Homo sapiens) (P29376 whole entry): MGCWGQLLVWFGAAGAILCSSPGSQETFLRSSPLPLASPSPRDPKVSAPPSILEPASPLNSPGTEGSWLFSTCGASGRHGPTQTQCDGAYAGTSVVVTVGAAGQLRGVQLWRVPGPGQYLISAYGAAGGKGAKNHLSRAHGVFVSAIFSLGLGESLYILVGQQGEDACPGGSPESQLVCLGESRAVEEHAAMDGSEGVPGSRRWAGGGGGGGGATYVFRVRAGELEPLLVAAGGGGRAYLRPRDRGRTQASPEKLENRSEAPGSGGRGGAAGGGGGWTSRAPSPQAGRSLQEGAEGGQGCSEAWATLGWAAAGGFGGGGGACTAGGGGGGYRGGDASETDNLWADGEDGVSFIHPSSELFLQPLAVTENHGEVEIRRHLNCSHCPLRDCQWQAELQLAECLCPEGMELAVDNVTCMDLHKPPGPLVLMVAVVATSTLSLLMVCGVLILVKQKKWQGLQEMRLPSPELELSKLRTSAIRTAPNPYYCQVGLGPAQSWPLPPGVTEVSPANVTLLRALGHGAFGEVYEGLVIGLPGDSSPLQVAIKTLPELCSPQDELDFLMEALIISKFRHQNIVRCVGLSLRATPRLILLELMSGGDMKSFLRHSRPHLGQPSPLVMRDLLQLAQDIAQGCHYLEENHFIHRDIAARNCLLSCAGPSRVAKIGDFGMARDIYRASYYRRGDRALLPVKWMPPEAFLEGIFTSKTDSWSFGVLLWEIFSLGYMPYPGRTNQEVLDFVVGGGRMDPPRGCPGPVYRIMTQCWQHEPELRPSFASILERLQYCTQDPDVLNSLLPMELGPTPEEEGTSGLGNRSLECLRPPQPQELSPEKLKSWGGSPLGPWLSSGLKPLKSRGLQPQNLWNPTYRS
Chain of Platelet-derived growth factor receptor beta (Homo sapiens) (P09619 whole entry): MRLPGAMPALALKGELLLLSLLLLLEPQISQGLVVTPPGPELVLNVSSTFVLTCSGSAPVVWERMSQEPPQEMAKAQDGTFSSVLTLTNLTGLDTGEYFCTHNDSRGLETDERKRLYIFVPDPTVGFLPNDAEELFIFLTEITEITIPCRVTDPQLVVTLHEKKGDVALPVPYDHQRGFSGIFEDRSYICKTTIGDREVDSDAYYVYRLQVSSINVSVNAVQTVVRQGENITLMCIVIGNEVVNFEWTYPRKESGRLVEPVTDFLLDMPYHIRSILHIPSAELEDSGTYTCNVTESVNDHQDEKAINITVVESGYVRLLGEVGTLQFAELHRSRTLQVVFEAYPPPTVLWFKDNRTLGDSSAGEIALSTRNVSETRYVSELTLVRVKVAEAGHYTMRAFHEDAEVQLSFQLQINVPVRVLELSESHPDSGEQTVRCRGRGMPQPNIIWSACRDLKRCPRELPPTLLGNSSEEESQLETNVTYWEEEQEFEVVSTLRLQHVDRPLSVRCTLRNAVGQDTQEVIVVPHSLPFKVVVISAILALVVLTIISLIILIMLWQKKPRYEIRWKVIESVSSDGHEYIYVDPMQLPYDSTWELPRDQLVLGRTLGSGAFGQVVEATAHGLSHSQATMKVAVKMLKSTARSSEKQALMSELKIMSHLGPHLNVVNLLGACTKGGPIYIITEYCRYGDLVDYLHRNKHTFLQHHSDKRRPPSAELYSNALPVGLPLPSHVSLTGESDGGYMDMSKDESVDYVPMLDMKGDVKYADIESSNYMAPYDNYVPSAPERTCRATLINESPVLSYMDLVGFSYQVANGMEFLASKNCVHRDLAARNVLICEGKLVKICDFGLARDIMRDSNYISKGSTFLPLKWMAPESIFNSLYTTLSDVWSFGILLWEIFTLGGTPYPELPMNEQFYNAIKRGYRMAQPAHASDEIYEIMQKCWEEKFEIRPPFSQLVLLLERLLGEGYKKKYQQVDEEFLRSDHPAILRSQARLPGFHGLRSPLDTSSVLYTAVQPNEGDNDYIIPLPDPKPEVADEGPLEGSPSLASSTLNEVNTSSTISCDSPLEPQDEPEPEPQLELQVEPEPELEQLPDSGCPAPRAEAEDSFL
Chain of Tyrosine-protein kinase Lyn (Homo sapiens) (P07948 2-512 limits assumed): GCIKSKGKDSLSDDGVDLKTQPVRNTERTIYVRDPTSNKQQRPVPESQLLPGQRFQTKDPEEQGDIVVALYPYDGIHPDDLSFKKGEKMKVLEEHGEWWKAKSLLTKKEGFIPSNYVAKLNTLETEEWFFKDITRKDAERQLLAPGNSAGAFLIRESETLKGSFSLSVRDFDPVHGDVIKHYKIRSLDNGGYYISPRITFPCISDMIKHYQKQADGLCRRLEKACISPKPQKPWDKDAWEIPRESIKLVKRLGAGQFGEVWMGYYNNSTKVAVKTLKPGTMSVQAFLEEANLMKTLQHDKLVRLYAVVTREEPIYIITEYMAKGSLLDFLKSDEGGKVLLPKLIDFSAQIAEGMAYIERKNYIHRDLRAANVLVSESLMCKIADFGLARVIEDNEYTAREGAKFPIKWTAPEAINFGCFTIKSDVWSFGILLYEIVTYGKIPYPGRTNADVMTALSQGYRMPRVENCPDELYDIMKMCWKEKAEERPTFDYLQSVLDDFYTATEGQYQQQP

As for `CN(C)CCCNc1nccc(-c2c(-c3ccc(F)cc3)nn3cc(C(F)(F)F)ccc23)n1`, the inhibition in assay [1] worked out at 1.19%; in assay [2], 1.87%; in assay [3] it was 6.57%; in assay [4], 0.99%; in [5] it was 5.88%; in assay [6] it was 1.56%. The inhibition was 5.87% in [7]; 3.45% in assay [8]; 10.6% in assay [9]; 10.1% in assay [10]; 12.5% in assay [11]; 12.9% in assay [12]. In addition, the inhibition in [13] stood at 18.6%; in [14] it was 3.3%; in assay [15], 4.77%; in [16] it was 9.27%; in assay [17] it was 4.87%; in assay [18], 0.27%. For the same compound, the inhibition in assay [19] came to 5.89%; in assay [20], 6.34%.

Consider `COC(=O)Nc1nc2ccc(Sc3ccc(NC(=O)Nc4cc(C(F)(F)F)ccc4F)cc3)cc2[nH]1`, for which the inhibition in assay [1] was -2.11%; in [2], 5.69%; in assay [3], 56.1%; in assay [4] it was 4.04%; in [5], 49.8%; in assay [6], -0.94%. Besides, the inhibition came to 2.34% in assay [7]; 1.57% in assay [8]; 36.2% in assay [9]; 32.2% in assay [10]; 78.7% in assay [11]; 10.8% in assay [12]. In addition, the inhibition was determined as 57.6% in assay [13]; 0.97% in assay [14]; 1.45% in assay [15]; 7.2% in [16]; 74.8% in assay [17]; 11.9% in assay [18]. Moreover, the inhibition in assay [19] came out at 56.3%; in [20] it was 4.35%.

Turning to `c1ccc(Oc2ccc(Nc3ncc(-c4ccccc4)o3)cc2)cc1`, the inhibition in assay [1] stood at 1.13%; in [2] it was 3.36%; in assay [3], 2.98%; in assay [4], 1.38%; in assay [5] it was 2.09%; in assay [6], 0.19%. For the same compound, the inhibition in assay [7] was 0.42%; in [8] it was 1.79%; in assay [9], 7.6%; in assay [10], 1.27%; in assay [11] it was 2.81%; in assay [12], 7.17%. Besides, the inhibition stood at 11.5% in [13]; 4.48% in [14]; 3.18% in assay [15]; 4.06% in [16]; 10% in [17]; 7.31% in [18]. For the same compound, the inhibition in [19] was 19.6%; in assay [20] it was 3.82%.

`COc1cc2ncn(-c3cc(OCc4cccs4)c(C(N)=O)s3)c2cc1OC`: the inhibition in assay [1] was 7.14%; in assay [2] it was 4.29%; in assay [3] it was 22.6%; in assay [4], 2.41%; in assay [5] it was 19.3%; in [6], 3.4%. Also, the inhibition was determined as 10.7% in assay [7]; 8.19% in [8]; 13.4% in assay [9]; 4.86% in assay [10]; 12.1% in [11]; 36% in assay [12]. Further, the inhibition in assay [13] was 77.6%; in assay [14], 19.4%; in assay [15], 72.8%; in assay [16], 7.11%; in [17], 57.7%; in assay [18] it was 24.7%. Moreover, the inhibition in assay [19] came to 72.9%; in [20], 31.2%.

`NC(=O)c1cc(-c2ccc(F)cc2)cc(-c2ccncc2)c1N`: the inhibition in assay [1] is 2.67%; in assay [2] it was 7.55%; in [3], 9%; in assay [4], 5%; in [5], 5.99%; in assay [6], 1.16%. For the same compound, the inhibition in [7] amounted to 0.38%; in assay [8], 3.9%; in [9], 8.57%; in [10], 3.05%; in assay [11], 1.32%; in assay [12] it was 3.04%. Moreover, the inhibition was found to be 7.4% in [13]; 1.68% in assay [14]; 12.2% in assay [15]; 4.18% in [16]; 7.19% in [17]; 3.94% in assay [18]. In addition, the inhibition was determined as 4.61% in assay [19] and 2.02% in [20].

With `CCc1ccc(Oc2nccc(-c3c(-c4ccc(F)cc4)ncn3C3CCNCC3)n2)cc1`, the inhibition in assay [1] stood at 2.68%; in [2], 5.24%; in assay [3], 6.76%; in [4] it was 1.59%; in assay [5], 3.26%; in assay [6], 2.01%. The inhibition was found to be 3.05% in assay [7]; 5.76% in assay [8]; 3.25% in [9]; 3.3% in [10]; 6.47% in assay [11]; 2.2% in assay [12]. Also, the inhibition in assay [13] amounted to 10.4%; in assay [14], 1.14%; in assay [15], 3.96%; in assay [16] it was 4.41%; in assay [17] it was 8.8%; in assay [18], 2.14%. The inhibition stood at 4.49% in [19] and 1.82% in [20].

`COc1cccc(/C=N/Nc2ncnc3c2cnn3-c2cccc(OC)c2)c1`: the inhibition in assay [1] was 4.06%; in assay [2], 5.08%; in assay [3], 15.3%; in assay [4] it was 3.29%; in assay [5], 10.9%; in [6], 1.87%. In addition, the inhibition in assay [7] was 2.85%; in [8] it was 4.9%; in assay [9] it was 9.96%; in assay [10], 1.34%; in [11], 3.43%; in assay [12] it was 2.69%. In addition, the inhibition in [13] came out at 14.9%; in assay [14], 2.84%; in assay [15], 7.96%; in assay [16] it was 2.59%; in [17], 6.59%; in assay [18], 2.65%. The inhibition stood at 7.82% in assay [19] and 4.05% in [20].
